HepG2 tox = qHTS for Inhibitors of TGF-b: Cytotox Counterscreen | Potency, µM (highest dose often 46.1 µM), without a hit: top-dose activity change, negative = cytotoxicity, hits mostly cytotoxic | HepG2 CAGA-GFP viability, ATP luminescence, 18 h | AID 588856, 2011 | 0.76% of 410,000 active; note: potency is the fitted concentration of half-maximal effect
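CellTiter-Glo luminescence gave cytotoxicity after 18 hours at 37 degrees C. The cells were HepG2 CAGA-GFP in 1% FBS DMEM, stimulated with 500 pg/mL TGF-beta after compound addition. %Activity was normalised to no-cell wells (complete cell-killing) and DMSO (no toxicity), and curves were fitted and classified.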
ATXN2 expr inh = Primary qHTS for Inhibitors of ATXN expression | HEK-293 ATXN2-luciferase reporter, luminescence, 24 h | Potency, µM (series often up to 57 µM), without a hit: at the top dose activity change, negative = inhibition, most hits filed as inhibitors | 0.72% of 360,000 active; note: potency is the fitted concentration of half-maximal effect; % is set by controls: 0 for no effect and ±100 for the full control effect; nearly all actives have a fitted effect of over 55% in size
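ATXN2-luciferase reporter cells (luciferase flanked by upstream and downstream ATXN2 gene portions) were treated 24 h at 37 °C with compounds at up to 57 uM. SteadyGlo luminescence gave expression; GF-AFC fluorescence gave viability.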
TGFb SMAD3 inh = qHTS for Inhibitors of TGF-b | Potency, µM (top dose mostly 46.1 µM), inactives show at the top dose activity, negative = inhibition, usual class: inhibitors | HepG2 CAGA-GFP TGF-b/SMAD3 reporter, GFP fluorescence, 18 h; TGF-beta stimulated, 500 pg/mL final | AID 588855, 2011 | 1.2% of 410,000 active; note: potency is the fitted concentration of half-maximal effect; % is set by controls: 0 for no effect and ±100 for the full control effect; nearly all actives have a fitted effect of over 65% in size
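HEPG2 CAGA-GFP cells (1000/well, DMEM with 1% FBS) were pre-incubated 2 h at 37 degrees C, given compound by pin tool, then stimulated with TGF-beta at 500 pg/mL final for 18 h before per-cell GFP fluorescence imaging.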
S2 tox = Viability Counterscreen for Primary qHTS for Inhibitors of ATXN expression; S2 cells (HEK-293 line with an ATXN2-luciferase reporter) viability, CellTiter-Fluor protease fluorescence, 24 h; Potency, µM (highest dose often 56.7 µM), usual class: cytotoxic; 0.49% of 400,000 active; AID 651635, 2014; note: potency is the fitted concentration of half-maximal effect; nearly all actives have a fitted effect of over 40% in size
Giardia killer = Small Molecules that selectively kill Giardia lamblia: qHTS. Giardia lamblia trophozoite viability. activity change, % at 7.66 µM, hits read low. 0.15% of 340,000 active. AID 540267, 2011; in the data active = activity change below about -80%; inconclusive = between about -30% and that limit;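 note: parasites exposed to compound for two days anaerobically before the ATP read; % is set by controls: 0 for no effect and ±100 for the full control effect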
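Luminescence from cellular ATP indicates surviving trophozoites (100 cells/well) following 48 hrs anaerobic compound treatment at 37 deg C; signal develops 15-30 min at room temperature.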
uPA surface inh = qHTS for Inhibitors of Cell Surface uPA Generation | AID 540303, 2011 | Potency, µM (titrated, usually from 38.3 µM), without a hit: at the top dose activity change, negative = inhibition, usual class: inhibitors | cell surface uPA generation assay, qHTS | 0.31% of 330,000 active; active = well fitted inhibition curve with a large enough effect; inconclusive = small, poorly fitted or top-dose-only effect; inactive = no such curve, though single readings can be large or run the other way; tested in mouse RAW 264.7 cells; note: potency is the fitted concentration of half-maximal effect; % is set by controls: 0 for no effect and ±100 for the full control effect; nearly all actives have a fitted effect of over 55% in size
An asterisk follows results filed as active; i = inactive; ? = inconclusive; / = not tested or not shown. The list is not random: actives were taken first. Their share in the collection is about 2.6%. Unless noted, calls come from the whole dose curve; as a rule, active = well fitted curve in the direction sought with a large enough effect; inconclusive = small, poorly fitted or top-dose-only effect, or another doubt; inactive = no such curve, though single readings can be large; an effect the other way counts as inactive or inconclusive.

SMILES	HepG2 tox	ATXN2 expr inh	TGFb SMAD3 inh	S2 tox	Giardia killer	uPA surface inh
CN(C)c1ccc(/C=C/c2ncnc3ccccc23)cc1	-27%	/	249%	/	/	/
COc1cccc(C(=O)NCC2Cc3cccc(-c4nc(C)cnc4C)c3O2)c1OC (stereo not drawn)	/	/	/	i	/	/
CC(C)N1C(=O)S/C(=C\c2ccc(-c3ccc(Cl)c(C(=O)O)c3)o2)C1=O	13µM*	/	2%	/	23	-24%
O=C1OCCN1C(=O)[C@H]1[C@H](c2ccc(F)cc2)C(c2ccc(F)cc2)=NN1c1ccc(Br)cc1	-48%	-25%	11µM*	i	-23	-23%
CCCCCCNC(=O)c1cn(CC)c2cc(N3CCN(C)CC3)c(F)cc2c1=O	13µM*	?	?	?	18	?
O=C1C(Cl)=C(Nc2ccc(O)cc2)C(=O)c2ccccc21	5.6µM*	16µM*	?	16µM*	-21	-2%
O=C1C2CCCN2C(c2ccc(F)cc2)N1c1ccc(Cl)cc1 (stereo not drawn)	-49%	46%	-6%	i	-11	5µM*
C=CCN(C(=O)CSC1=NC(=O)CN1C(C)=O)c1nc(C)c(-c2ccccc2)s1	-14%	2%	13µM*	i	-4	-8%
COc1cc(NC(C)=O)ccc1NC(=O)c1cc2ccccc2o1	4%	/	5%	i	-2	-1%
COc1ccc(S(=O)(=O)N2CCC(c3nnc(-c4ccccc4C)o3)CC2)c(OC)c1	-19%	3.5µM*	?	7.9µM*	/	/
COc1ccc(-c2cc(C(F)F)n3ncc(C(=O)N4CCN(C(=O)c5ccco5)CC4)c3n2)cc1	-15%	-23%	-4%	i	11	10µM*
O=C1N[C@H](Cc2ccccc2)COC(=O)[C@@H](Cc2ccc(F)cc2)CC/C=C/C[C@H]1CC(=O)N(CCO)Cc1ccccc1	-6%	?	?	?	1	?
CC#CCC(C)[C@H](O)/C=C/[C@@H]1[C@H]2c3cccc(CCCC(=O)O)c3O[C@H]2C[C@H]1O (stereo partly drawn)	/	/	/	i	/	/
Cc1ccc(NC(=O)c2nc(S(=O)(=O)Cc3ccc(F)cc3)ncc2Cl)cc1C	7.1µM*	/	5.6µM*	/	/	/
CCCCC(CC)CNC(=O)CC(C)OC(=O)CCC(=O)O (stereo not drawn)	/	25%	/	i	/	/
CC(=O)OCCCNc1cc(Sc2nc3ccccc3s2)c2nonc2c1[N+](=O)[O-]	-4%	16µM*	?	/	9	-2%
Cc1c(C(=O)NCc2ccc(F)cc2)sc2ncnc(NCC3CCCO3)c12 (stereo not drawn)	/	/	/	i	/	/
O=C(CCl)Nc1ccc(N=Nc2ccccc2)cc1	22µM*	/	?	20µM*	1	14µM*
CCOc1ccc(C(=O)Nc2cc(C)ccn2)cc1	14µM*	?	-19%	i	-88*	-19%
CCOc1cc2c3c(c1)C1(OCCO1)C(=O)N3C(C)(C)CC2C (stereo not drawn)	0%	-3%	13%	i	-7	3%
O=C(NCCc1ccccc1)C(c1cccs1)N(C(=O)CCl)c1ccc(Cl)cc1 (stereo not drawn)	10µM*	4.5µM*	11µM*	5µM*	3	-10%
C(=N\Nc1nc(-c2ccccn2)nc2ccccc12)/c1ccccc1	-35%	/	1.8µM*	/	19	/
NC(=O)CC[C@@H]1NC(=O)[C@H](Cc2ccccc2)NC(=O)[C@H](Cc2ccc(O)cc2)NC(=O)CCSSC[C@@H](C(=O)N2CCC[C@H]2C(=O)N[C@@H](CCCN=C(N)N)C(=O)NCC(N)=O)NC(=O)[C@H](CC(N)=O)NC1=O	/	6%	/	i	/	/
COc1ccccc1-c1ccnc(-n2ncc(C(=O)NCc3cccnc3)c2C)n1	/	/	/	i	/	/

High-throughput results from PubChem BioAssay.
